Screening results: PubChem BioAssay, National Center for Advancing Translational Sciences (NCATS)
Shiga toxin inh = blocks Shiga toxin action in Vero cells; 290,000 tested, 9.2% active; Vero cells, Shiga toxin protein synthesis inhibition reporter; inhibition, % at 38.7 µM; in the data active = inhibition mostly above about 28%, no sharp cut-off; inactive = mostly below about 43%; also: 0% is about no effect
CHX counter = counter-screen hit for Shiga toxin inhibitors, cycloheximide. cell reporter, cycloheximide protein synthesis inhibition counterscreen. max response, %. 300,000 tested, 12% active; in the data active = max response mostly above about 13%, no sharp cut-off; inactive = mostly below about 14%; also: read at 38.3 µM for the half of the compounds with a filed dose; 0% is about no effect
MARV entry inh = blocks Marburg virus binding to or entry into cells | Marburg virus pseudotyped entry inhibition, cell reporter | Potency, µM (highest dose often 37.8 µM), for the others: at the top dose activity change, negative = inhibition, hits mostly inhibitors | 300,000 tested, 1.8% active; calls by dose curve; tested in HEK293 cells; also: potency is read from the fitted curve at half-maximal effect; % is scaled to controls: 0 for no effect and ±100 for the full control effect
VACV mCherry inh = inhibitors of vaccinia virus infection (mCherry reporter signal); AID 720579; Vaccinia virus mCherry reporter infection, fluorescence; Potency, µM (titrated, usually from 36.5 µM), for inactives: at the top dose activity change, negative = inhibition, most hits filed as inhibitors; 310,000 tested, 0.63% active; calls by dose curve; tested in A549 cells; also: potency is read from the fitted curve at half-maximal effect; % is scaled to controls: 0 for no effect and ±100 for the full control effect; nearly all actives have a fitted effect of over 35% in size
Lassa entry inh = inhibitors of Lassa virus binding or cell entry; 300,000 tested, 1.2% active; AID 540256; Lassa virus pseudotype entry inhibition, cell reporter; Potency, µM (titrated, usually from 37.9 µM), for the others: at the highest dose activity change, negative = inhibition, usual class: inhibitors; calls by dose curve; tested in HEK293 cells; also: potency is read from the fitted curve at half-maximal effect; % is scaled to controls: 0 for no effect and ±100 for the full control effect; nearly all actives have a fitted effect of over 50% in size
VACV Venus inh = inhibitors of vaccinia virus (Venus reporter) | Vaccinia virus Venus reporter expression, fluorescence | Potency, µM (doses to about 36.5 µM), without a hit: at the highest dose activity change, negative = inhibition, actives largely listed as inhibitors | 330,000 tested, 0.46% active | AID 720580; calls by dose curve; tested in A549 cells; also: potency is read from the fitted curve at half-maximal effect; % is scaled to controls: 0 for no effect and ±100 for the full control effect; nearly all actives have a fitted effect of over 30% in size
* = called active by the depositor; i = inactive; ? = inconclusive; . = no result shown; [ ] = dose if it differs, or a comment. This is one part of a sample in which hits are shown more often than they occur.

SMILES	Shiga toxin inh	CHX counter	MARV entry inh	VACV mCherry inh	Lassa entry inh	VACV Venus inh
Cc1cccc(OCC(=O)Nc2ccc(C(=O)OCc3cc(=O)n4nc(C5CC5)sc4n3)cc2)c1	.	.	.	i	?	-14%
Cc1ccc2[nH]c(CSc3nnc(NC(=O)COc4ccccc4Cl)s3)cc(=O)c2c1	.	.	.	-7%	8%[46.1 µM]	-8%
Cc1nn(C(=O)CNC(=O)c2ccccc2)c(C)c1C	47	38*	-2%	-6%	-18%	16%
Cc1ccc(-c2nc3cc(NC(=O)C(C)C)ccc3o2)cc1	95*	73*	?	.	11µM*	?
COc1ccc(-c2nnc(NC(=O)C3CCCO3)s2)cc1 (stereo not drawn)	130*	38*	-3%	.	-16%	.
CC(C)(C)C(=O)Nc1sc(-c2ccccc2)cc1C(=O)O	112*	41*	?	?	?	8%
Nn1c(CSc2ccccn2)nc2ccccc2c1=O	83*	44*	14%	.	0%	-17%
O=C1CC(c2cc(F)cc(F)c2)c2cc3c(cc2N1)OCO3 (stereo not drawn)	.	.	-22%[46.1 µM]	-12%	?	-15%
O=C(/C(=C/O)N=Nc1ccccc1)c1ccc(Cl)cc1	-4	7	?	-18%	?	-10%
COc1ccc(-n2nc(C(=O)NCC(=O)NCCC3=CCCCC3)c3ccccc3c2=O)c(OC)c1	-7	-3	-1%[46.1 µM]	-11%	-21%	-4%
N#CC1(NC(=O)COc2ccc(S(=O)(=O)N3CCCC3)cc2[N+](=O)[O-])CCCCC1	.	.	?	?	-15%	?
CC(=Nc1ccc(C)cc1C)c1sc2ccccc2c1O	119*	37*	.	-9%	.	-29%
O=C(Nc1cnccn1)c1cccs1	66	19*	4%	.	17%	.
c1cncc(-c2nc3ccccc3s2)c1	112*	39*	.	.	.	.
O=C(C1CC12CCN(Cc1cccc3cccnc13)CC2)N1CCN(Cc2cccs2)CC1 (stereo not drawn)	.	.	.	-11%	.	-5%
COc1ccc(C(=O)Nc2cc3c(cc2Cl)OCCCO3)cc1	94*	45*	-10%	.	?	-18%
Fc1ccc(/C=N/NC2=Nc3cccc4cccc2c34)cc1	81*	43*	?	-5%	?	-2%
CC(=O)Oc1ccc2c(=O)c(Oc3ccccc3[N+](=O)[O-])coc2c1	-5	-2	?	-16%	0%	1%
O=C(NCc1ccccc1)c1ccc(-c2ccccc2F)o1	41*	52*	?	-3%	?	-11%
COc1ccc(C2=Nc3ccccc3NC(c3cccs3)=N2)cc1	.	.	20µM*	-8%	8%[46.1 µM]	-13%
CN(C)C(CNC(=O)c1ccc2ccccc2c1)c1ccco1 (stereo not drawn)	77*	32*	8%[46.1 µM]	2%	13%	-6%
CSc1nnc2c(n1)OC1(Nc3ccccc3-2)C(=O)Nc2ccccc21 (stereo not drawn)	3	-3	-2%	.	7%	.
O=C(CSc1c2c(nc3cc(Cl)ccc13)CCCC2)NCCN1CCOCC1	-14	-1	?	i	13%[46.1 µM]	-13%
O=C(N/N=C/c1ccc(O)cc1)c1cc(C2CC2)[nH]n1	-30	12	0%[46.1 µM]	i	21%[46.1 µM]	-9%
Cc1cc(C)c2cc3c(N)c(C(=O)N4CCc5ccccc5C4)sc3nc2c1	6	-1	0%	-7%	6%	-9%
SMILES	Shiga toxin inh	CHX counter	MARV entry inh	VACV mCherry inh	Lassa entry inh	VACV Venus inh
CN(C)c1ccc(C(=O)N=c2sccn2C)cc1[N+](=O)[O-]	42*	18*	.	.	.	.
CCOC(=O)C1=C(COC(=O)/C=C/c2ccccc2Cl)NC(=O)NC1C (stereo not drawn)	56*	49*	16%	i	13%	-17%
Brc1ccc(/C=C2\C=Cc3ccccc32)cc1	.	.	.	-2%	.	11%
Cc1cnc(-n2ncc(C(=O)NCCc3ccccn3)c2C)nc1-c1ccc(F)cc1	.	.	.	-23%	.	-8%
Cc1ccc(NC(=O)[C@H](NC(=O)[C@@H]2Cc3ccccc3CN2)c2ccccc2)cc1	45*	25*	.	.	.	.
Cc1cc(C(=O)Nc2ccon2)cs1	18	10	-11%	-19%	46%[14.3 µM]	-7%
Fc1ccccc1CCNc1c2c(nc3ncnn13)CCCC2	-2	-3	6.3µM*	-4%	-14%[46.1 µM]	?
COc1ccc(-n2ncc3c(NCc4ccc5c(c4)OCO5)ncnc32)cc1	27*	25*	-1%	.	4%	.
CC1(c2nnc(-c3ccccc3)o2)CC(c2ccncc2)=NO1 (stereo not drawn)	2	-4	.	i	.	-9%
COc1ccccc1Nc1nc2c(s1)CCC2	68*	36*	11%[46.1 µM]	.	1%	8%
CN(C(=O)c1cc(-c2ccccc2)on1)C1CCCCC1	73*	37*	?	27%	?	10%
COc1ccc2cc(CCNC(=O)c3cccs3)c(=O)[nH]c2c1	54*	48*	-23%	-6%	?	-4%
CCOc1ccc2nc(N(Cc3ccccc3)C(=O)CCNC(C)=O)sc2c1	51*	30*	4%	-14%	-1%	-15%
C=C(C)COc1ccc(-c2[nH]ncc2-c2ccccc2OC)c(O)c1	-18	-6	7.9µM*	-23%	?	?
Cc1cccc(OCC(=O)Nc2ccccc2C(F)(F)F)c1	81*	14	?	-2%	-1%	-19%
c1ccc(-n2cnc3cc(NCc4ccccn4)ccc32)cc1	82*	59*	-20%	i	?	-9%
O=C(NCC(c1ccco1)S(=O)(=O)c1ccc(Cl)cc1)c1ccccc1F (stereo not drawn)	.	.	.	-5%	-1%[46.1 µM]	-8%
CC(C)(C)c1ccc(C(=O)CS(=O)(=O)c2ccccc2)cc1	88*	38*	?	.	?	-15%
CN1C(=O)C(=Cc2c(OCc3cnc(Cl)s3)ccc3ccccc23)C(=O)N(C)C1=O	83*	53*	.	.	.	.
COc1ccccc1C1CN(Cc2cccc(OCCO)c2)Cc2ccccc2O1 (stereo not drawn)	.	.	.	i	.	-12%
O=C(CSc1nnc(-c2ccccc2Cl)o1)N1CCCCC1	83*	37*	.	-8%	.	-10%
Cc1ccc(NC(=O)c2ccc([N+](=O)[O-])cc2)cc1S(=O)(=O)N(C)C	68*	40*	19%[46.1 µM]	-12%	?	-1%
CCOc1ccc(-c2nc(-c3cccs3)c(CC(=O)O)s2)cc1OC	48	24*	12%[46.1 µM]	-6%	?	2%
COc1ccc(CCN2C(=O)c3[nH]nc(-c4ccccc4O)c3C2c2ccccc2)cc1OC (stereo not drawn)	57	-3	?	-20%	18µM*	?
CSc1nnc(CNS(=O)(=O)c2ccc(F)cc2F)n1-c1ccccc1C	.	.	.	i	.	0%
O=C(CCSCc1ccc(Cl)cc1)NCc1ccco1	2	5	-1%[46.1 µM]	-12%	1%	2%
COc1ccccc1-c1ccnc(-n2ncc(C(=O)NCCc3ccccn3)c2C)n1	.	.	.	?	.	-15%
